Measured values as given in ChEMBL document CHEMBL3988442, “University of Dundee, Small-Polar-MMV Screening Library” (2021).
Hit rate of the full screen: of about 38,000 compounds, about 1,200 (3.2%) showed an effect of 50% or more. The median lay at about -58%. This excerpt belongs to a sample that is enriched for strong results.

Each compound was assayed on Plasmodium falciparum (assay: Calibr Malaria Delayed Death Assay SOP). Settings: concentration 4.99e-06 (unit not given; other assays of the set use mol/L).
Type: functional, organism-based
Design: scale not given: in the data most compounds retested in dose-response had high values

SMILES | Percent Effect [%]
Cn1ccnc1C(=O)N[C@@H]1CN(Cc2ccc(F)cc2)[C@@H]2CCCO[C@@H]21.O=C(O)C(F)(F)F | -85.57
Cc1cc(C)n(C2CN(CC(O)c3cc(F)ccc3F)C2)n1 (centres undefined) | 84.13
Cc1cc(C)n(CC(C)NC(=O)C2(c3ccc(F)cc3)CC2)n1 (centres undefined) | -52.55
Cc1cc(CN(C)C(=O)C(c2ccccc2)N2CCSCC2)no1 (centres undefined) | -62.62
CCCN1CCC(c2nc3ccc(-c4cccc(OC)c4)cn3n2)CC1.O=C(O)C(F)(F)F | -29.22
Cc1cnc(N2C(=O)CSC2c2cccs2)s1 (centres undefined) | -26.83
CC(C)NC(=O)c1nnn(-c2ccccc2)c1C1CC1 | -103.7
CCOC(=O)N1CCN(c2nc(C)ncc2CC)CC1 | -56.83
C[C@@H]1CN(S(=O)(=O)c2ccc(F)cc2Cl)C[C@]1(C)O | -40.08
CS(=O)(=O)C1CCN(S(=O)(=O)Cc2cccc(F)c2)CC1 | -94.28
CC(=O)N1CCCN(C(=O)c2cnn(C(C)(C)C)c2C)CC1 | -71.74
COCC(=O)N1CCCN(Cc2cc(C(C)C)no2)CC1 | -33.31
Cc1ccc(C(=O)Nc2ccc3c(c2)N(C)CCN(C)C3)c(=O)[nH]1 | -25.5
O=S1(=O)CCCN(Cc2ccccc2OCC(F)(F)F)CC1 | -23.25
CC(C)c1nc(CN2CCOC(CNc3cccnn3)C2)cs1 (centres undefined) | -68.41
O=C(NCCc1coc(-c2ccccc2)n1)NC1CC1 | -110.7
COc1cccc(CN2CCCCC2CN2CCOCC2)c1F (centres undefined) | 2.016
CCNC(=O)c1ccnc(CC2COc3c(cccc3OC)C2)c1 (centres undefined) | -85.49
CCC(NC(=O)CCCN1CCCCC1)c1cn2cccnc2n1 (centres undefined) | -61.92
CC(C)n1ncc2c1NC(=O)CC21C(=O)Nc2cc(Cl)cc(Cl)c21 (centres undefined) | -81.88
O=C(COc1coc(CN2CCCCC2)cc1=O)Nc1ccccc1Cl | -97.93
CN(C)C(=O)CN1C[C@@H]2CC[C@H](C1)N(C/C=C/c1ccc(F)cc1)C2 | 41.87
CN(C)c1nc2c(c(N3CCc4ccccc4C3)n1)CCNC2 | 30.67
FC1(F)CCN(c2ccccc2)CC12CCN(c1ncccn1)C2 (centres undefined) | -152.8
O=C(O)c1cc(S(=O)(=O)Nc2cccc3c2OCCO3)c(Cl)cc1F | -73.09

SMILES | Percent Effect [%]
C[C@@H]1CN(Cc2c[nH]c(CC3CCCC3)n2)CC[C@]1(C)O | -135.8
CC(C)N(C)Cc1cn2c(n1)CN(C(=O)c1ccc[nH]1)CC2 | -50.23
COCC1CC2(CCN(C(=O)c3ccco3)CC2)CN1C(C)C.O=C(O)C(F)(F)F (centres undefined) | 24.38
CC[C@H]1CN2CC[C@H]1C[C@@H]2CNC(=O)Nc1cccc(C#N)c1 | -82.85
Cl.NC(CC1CCCC1)c1ccccc1 (centres undefined) | 67
CNC(=O)N(C)CC1(c2ccc(Br)cc2)CC1 | -138.2
Cc1noc(C)c1CCCNc1cnccn1 | -49.46
COc1cc(-c2cc(NC3CCCC3)nc3[nH]ccc23)nc(N)n1 | 62.87
CC(=O)c1c(C)nn(CC(=O)Nc2ccc(Br)cc2)c1C | 66.34
COc1ccc(F)c(-c2cc(C)nc(N)n2)c1 | -22.79
c1ccc(-c2nc3c(c(NCCCn4cncn4)n2)CCNCC3)nc1 | -4.332
CCC(O)(CNCc1ccncc1)c1ccc(Br)cc1 (centres undefined) | 3.807
CN(C)c1nc(N)nc(CN2CCC(c3nc4ccccc4o3)CC2)n1 | 8.177
COc1ccc(CN(C)CCS(=O)(=O)c2ccc(Cl)cc2)cc1OC | -60.68
CN1CCN(c2ccc(NC(=O)c3ccoc3)c(C(F)(F)F)c2)CC1 | -45.74
CN(CCc1ccncc1)Cc1nccn1Cc1ccccc1 | 39.55
c1ccc(CO[C@H]2CO[C@@]3(CCCN(Cc4ccncc4)C3)C2)nc1 | -35.86
O=C1CCCCCN1Cc1cccc(OC(F)F)c1 | -103.2
O=C(Nc1ccccc1OC1CCOC1)c1ccon1 (centres undefined) | -94.04
Cc1cnn(CCNCc2nccn2CC(F)(F)F)c1 | 12.08
O=C(C1CC(c2ccccc2)=NO1)N1CCc2ccccc21 (centres undefined) | -20.98
CN(C)C(=O)CN1CCN(Cc2coc(-c3cccc(F)c3)n2)CC1 | -61.15
Cn1cc(CN2CC[C@@H](O)[C@@H]2Cc2ccccc2)cn1 | -45.02
CC(Nc1cccc(F)c1C#N)c1cccc(S(N)(=O)=O)c1 (centres undefined) | -56.47
CS(=O)(=O)NCc1nnc2n1CCN(Cc1nccs1)C2 | -79.56

SMILES | Percent Effect [%]
Cc1ncncc1C(=O)N1CCCC(c2[nH]ncc2S(C)(=O)=O)C1 (centres undefined) | -131.2
COC1CCN(CCNC(=O)NCC(C)c2cccc(C)c2)CC1 (centres undefined) | 54
CCn1cc(S(=O)(=O)N2CCCC2c2ccc(C)o2)cn1 (centres undefined) | -154.6
COc1ccccc1C1(CNc2nnc(C)c(C)c2C#N)CCOCC1 | 0.02654
O=C(NC[C@H]1OC[C@@H]2CN(Cc3ccco3)CC[C@@H]21)c1cscn1.O=C(O)C(F)(F)F | -201.4
O=C(Nc1ccncc1)NC1CCN(c2ccccc2OC(F)F)C1 (centres undefined) | 64.77
Cc1ccc2c(c1)C1(CCNCC1)CC2NCCO.Cl.Cl (centres undefined) | -29.16
COc1c(CNC2CCc3cc(F)ccc32)c(C(C)C)nn1C (centres undefined) | 57.77
COc1cccc([C@H]2CN(C(C)=O)[C@@H]3CCN(Cc4ccsc4)C[C@H]23)c1.Cl | 72.65
CC(C)(C)c1cc2ncn(CCCN3CCCCC3CO)c(=O)c2s1 (centres undefined) | -23.08
CN1CCCC1CCn1ccnc1-c1ccc2ccccc2n1 (centres undefined) | 54.89
Cc1ncc(CN(C)C2CCCN(c3cccnn3)C2)s1 (centres undefined) | -24.6
N[C@H]1CN(C(=O)c2cnc3cc(Cl)ccc3c2O)C[C@@H]1C1CC1 | -23.25
COc1cc(CN2CCCC23CCN(c2ccccn2)CC3)ccc1F | 1.862
c1ccc(COC2CCN(Cc3cc4n(n3)CCCNC4)CC2)nc1 | -20.17
CC(C(=O)NN1CCOCC1)n1nc(C(F)(F)F)c(Cl)c1C1CC1 (centres undefined) | -94.38
CC[C@H]1CN2CC[C@H]1C[C@@H]2CNC(=O)Nc1ccccc1 | -66.09
CCC(O)Cn1cc(C2=CCN(Cc3cc(O)nc(C)n3)CC2)cn1 (centres undefined) | -28.24
O=S(=O)(Cc1ccccc1F)Cc1nnnn1C1CC1 | -164.7
Cn1nnc2c1C(COCC1CC1)CN(C(=O)Cc1cccs1)C2 (centres undefined) | -35.42
CC(C)n1cc(-c2nc3cc(S(=O)(=O)N4CCCC4)ccc3n2C)cn1 | -92.66
Cc1ncc(CN(C)CC(O)c2cccc(C(F)(F)F)c2)s1 (centres undefined) | 53.4
CCN1C[C@@H]2[C@@H](OC)CCN(S(=O)(=O)c3cccnc3)[C@@H]2C1.O=C(O)C(F)(F)F.O=C(O)C(F)(F)F | -23.75
CO[C@@H]1CC[C@H]2[C@H]1OCCN2C(=O)C1CCOCC1 | -57.64
CNc1cc(C)nc(NCc2cc(C)cc3c(C)c(C)[nH]c23)n1 | 91.83

SMILES | Percent Effect [%]
C1CCC(c2nc3c(c(N4CC(N5CCOCC5)C4)n2)CCNCC3)C1 | -121.5
CN(C)S(=O)(=O)N1CCCC(c2cccc(Cc3ccc(Cl)cc3)n2)C1 (centres undefined) | -15.18
CO[C@@H]1CCN(Cc2ccoc2)C[C@@H]1Cc1ccccc1.O=C(O)C(F)(F)F | 88.6
Cc1cc(C(=O)N2CCc3nc(N4CCOCC4)nc(C)c3C2)c(C)o1.O=CO | -46.43
Cc1cccc(N2CCN(CCS(=O)(=O)c3ccc(Br)cc3)CC2)c1C | -66.5
COc1cc(C)c(-c2ccc(F)c3c2OC(CN)C3)cc1C (centres undefined) | 83.54
CC(C)CC(=O)N1CC[C@H]2N(C)CC[C@@]2(C(=O)Nc2cccnc2)CC1.O=C(O)C(F)(F)F.O=C(O)C(F)(F)F | 15.37
CC(C)Oc1ccc(C(O)CNCc2ccccc2C(F)(F)F)cc1 (centres undefined) | 82.7
Cc1n[nH]cc1C(=O)N1CCCC(c2cccc(-n3ccnc3)n2)C1 (centres undefined) | -34.99
CCc1nc(C2CCCN2C(=O)CCCn2cccn2)no1 (centres undefined) | -167.4875
O=S1(=O)N=C(CSCc2ccccc2)Nc2ccccc21 | -68.12
CCN(CC)[C@H]1COC[C@@H]2CN(Cc3cnn(C)c3)C[C@@H]21 | -7.149
Cc1cnc(N(C)Cc2cnc3ccccc3n2)nc1N(C)C | -4.617
O=C(O)C(F)(F)F.O=C(O)C(F)(F)F.c1cncc(-c2ccc3c(c2)CCC32CCN(Cc3nccs3)CC2)c1 | 47.52
CCn1nc2c(cc1=O)CN(CCOc1ccccc1C#N)CC2 | -106.3
O=C(CNCC1(O)CCCN(Cc2cccc(F)c2F)C1=O)NC1CC1 (centres undefined) | -101.8
CCn1ccc(-c2nnc(SCC(=O)NCC(C)C)n2CC)n1 | -143.1
CN(C)C(=O)CCc1cncc(C2CCCN2Cc2ccccn2)n1 (centres undefined) | -28.93
COCCN(C(=O)c1c[nH]c2ncccc12)C1CCCC1 | -27.67
O=C1NCCCC12CCN(Cc1ccc(SC3CCCCC3)o1)C2 (centres undefined) | 54.2
Cc1nc(C)c(S(=O)(=O)NC(=O)c2cccs2)s1 | -74.76
CNC(=O)[C@@]12CCC3(CCNCC3)[C@@H]1CN(S(C)(=O)=O)C2 | -13.04
CC(C)(C)c1ncc(CNc2ccccc2SCCC(N)=O)s1 | -73.84
CC(O)CCN(C)C(=O)Nc1cccc(F)c1 (centres undefined) | -108.7
